Test results as given in PubChem BioAssay (Tox21).
Records with an inconclusive call do not appear. Where a call stands in place of a potency, no number is given. Activity calls are given as the source filed them. Calls come from the whole dose curve; as a rule, active = well fitted cell-killing curve with a large enough effect in the repeat runs; inconclusive = weak or mixed curves; inactive = no such curve, though single readings can be large or run the other way.

experiment: qHTS assay to identify small molecule antagonists of the peroxisome proliferator-activated receptor delta (PPARd) signaling pathway - cell viability counter screen (AID 743213); details: PPARd-bla HEK293H viability, CellTiter-Glo luminescence, 17 h; series mostly up to 62 µM; note: nearly all actives have a fitted effect of over 50% in size
Source text: U.S. Tox21 Program National Center for Advancing Translational Sciences [NCATS] NIH Chemical Genomics Center [NCGC] U.S. Environmental Protection Agency [EPA] National Institutes of Environmental Health Sciences [NIEHS] National Toxicology Program [NTP] U.S. Food and Drug Administration [FDA] Tox21 Assay Overview: The peroxisome proliferator-activated receptors (PPARs) are lipid-activated transcription factors of the nuclear receptor superfamily with three distinct subtypes namely PPAR alpha, PPAR delta (PPARd) and PPAR gamma. All these subtypes heterodimerizes with Retinoid X receptor (RXR) and have different physiological functions. […] To identify the compounds that inhibit PPAR-delta signaling, GeneBLAzer PPAR delta UAS-bla HEK293H cell line (Invitrogen, Carlsbad, CA, USA) containing a beta-lactamase reporter gene under the control of an Upstream Activator Sequence (UAS) was used to screen the Tox21 compound library. The cytotoxicity of the Tox21 compound library against the PPARd-bla cell line was tested in parallel by measuring the cell viability using CellTiter-Glo assay (Promega, Madison, WI) in the same wells.
Tox21 Assay Protocol Summary: PPARd-bla cells were dispensed at 3000 cells/5uL/well in 1536-well black wall/clear bottom plates using a Multidrop Combi (Thermo Fisher Scientific, Waltham, MA) dispenser. After the assay plates were incubated at 37 C and 5% CO2 for 5 h, 23 nL of compounds dissolved in DMSO, positive controls or DMSO only was transferred to the assay plate by a Pintool station (Kalypsys, San Diego, CA), followed by addition of 1ul L165041 (300 nM, final concentration in the wells). The assay plates were incubated at 37 C for 17 h, and then 1 uL of LiveBLAzerTM B/G FRET substrate was added using a Bioraptr Flying Reagent Dispenser (FRD) workstation (Beckman Coulter, Indianapolis, IN, USA). The assay plates were incubated at room temperature for 2 h and fluorescence intensity was measured by an Envision plate reader (PerkinElmer, Shelton, CT). For cell viability readout that measures cytotoxicity, 3 ul/well of CellTiter-Glo reagent was added into the assay plates using a Bioraptr FRD. After 30 min incubation at room temperature, the luminescence intensity in the plates was measured using a ViewLux plate reader (PerkinElmer).
Potency is the fitted concentration of half-maximal effect.

Structure (SMILES) | Potency
c1ccc(Nc2ccc(Nc3ccccc3)cc2)cc1 | inactive
CCCCN(CCCC)C(=S)S | inactive
CC(=O)O.CC(=O)O.CC(=O)O.CC(=O)O.CC(=O)O.CC(=O)O.CC(=O)O.O.O.[Cr].[Cr].[Cr] | inactive
N#Cc1ccc(N(CC(N)=O)CC(F)(F)F)cc1C(F)(F)F | inactive
CNC(=O)O/N=C(\C)C(C)S(C)(=O)=O (stereo not given) | inactive
O=C(NC(=O)c1ccccc1Cl)Nc1ccc(OC(F)(F)F)cc1 | inactive
C[C@@H]1CC2=CC(=O)CC[C@@H]2[C@H]2CC[C@@]3(C)[C@@H](CC[C@]3(C)O)[C@@H]21 | inactive
O=c1[nH]c2cc(Cl)ccc2n1C1CCNCC1 | inactive
O=C1C(Cl)=C(Cl)C(=O)C(Cl)=C1Cl | 13.8 µM (active)
c1csc(-c2ccc(-c3cccs3)s2)c1 | inactive
Oc1ccc([C@H]2CNCc3c2ccc(O)c3O)cc1O | inactive
COP(=O)(OC)O/C(=C\Cl)c1cc(Cl)c(Cl)cc1Cl | inactive
CCNc1nc(NC(C)C(C)C)nc(SC)n1 (stereo not given) | inactive
Cc1ccn2nc(S(=O)(=O)Nc3c(F)cccc3F)nc2n1 | inactive
c1cc[n+]2c(c1)-c1cccc[n+]1CC2 | inactive
BrCCCBr | inactive
CCCCn1cc[n+](C)c1 (tested in a mixture with another compound) | inactive
[O]=[Cr][O][Cr]=[O] | inactive
O=S(=O)(NS(=O)(=O)C(F)(F)F)C(F)(F)F | inactive
CNC(C)(C)Cc1ccccc1 | inactive

Structure (SMILES) | Potency
COP(=S)(OC)Oc1ccc([N+](=O)[O-])c(C)c1 | inactive
CN1C2CCC(C)(C)C1CC(OC(=O)C(O)(c1cccs1)c1cccs1)C2 (stereo not given) | inactive
Cc1c([N+](=O)[O-])cc2c(c1[N+](=O)[O-])C(C)(C)CC2(C)C | inactive
S=C=Nc1ccccc1 | inactive
O=S(=O)(O)F | inactive
Brc1cccc(-c2ccccc2)c1 | inactive
CC(=O)C(Cl)C(=O)N(C)C (stereo not given) | inactive
CCOC(=O)CCN(SN(C)C(=O)Oc1cccc2c1OC(C)(C)C2)C(C)C | inactive
CCCCCCCCCCCCCCn1cc[n+](C)c1 | 21.6 µM (active)
O=NN(CCO)CCO | inactive
BrCC(Br)(Br)Br | inactive
CCCCON=O | inactive
C=CCBr | inactive
CCCCn1cc[n+](C)c1.[Cl][Fe-]([Cl])([Cl])[Cl] | inactive
S=C=NCCc1ccccc1 | inactive
Nc1nc(N)nc(Cl)n1 | inactive
Oc1cc(Cl)cc(Cl)c1 | inactive
Nc1ccccc1-c1ccccc1 | inactive
OCC(Br)CBr (stereo not given) | inactive
CCC(C)Nc1c([N+](=O)[O-])cc(C(C)(C)C)cc1[N+](=O)[O-] (stereo not given) | inactive
